Results as given in the supplement of paper PMC10849652.
The full data set covers some 7,900 targets. This sample favours those with a hit. About 0.6% of all pairs of compound and target were hits.

Tests used:
Assay in all cases: log2 fold change, soluble protein after heating vs DMSO (PISA); higher = thermal stabilisation; K562 cells, 10 uM, 30 min; active = over 0.2 and 3.5 SD of the protein, either way, in both replicates (recomputed)
[1] = compound: CC1=C(C=C(C=C1)NC(=O)C2=CC(=CC=C2)C(C)(C)C#N)NC3=CC4=C(C=C3)N=CN(C4=O)C
Procedure, shortened: (§1)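 Soluble protein was quantified by TMTpro 16plex LC-MS/MS after channel sums were equalised. It was obtained as the supernatant after 21,000xg for 90 min from pooled aliquots of K562 cells (2×10^6 cells/mL, 10 μM compound, 30 min) heated for 3 min across 48°C-58°C and extracted in PBS with 0.5% NP-40 at 4°C. Thermal stability values are relative to control samples and come from duplicates. They are given as log2 fold changes.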

[2] = compound: CC1=C(C=C(C=C1)NC(=O)C2=CC(=CC=C2)N(C)C)NC(=O)C3=CC=C(C=C3)O
Procedure, shortened: as §1

[3] = compound: CC1=CC=C(C=C1)SC2=C3C=C(SC3=CN=C2)C(=O)N
Procedure, shortened: as §1

[4] = compound: CC1=NC(=CC=C1)C2=C(N=C(N2)C(C)(C)C)C3=CC4=NC=CN=C4C=C3
Procedure, shortened: as §1

[5] = compound: CCCCN(Cc1ccc(C(=O)NO)cc1)C(=O)Nc1ccccc1 [Nexturastat A]
Procedure, shortened: as §1

[6] = compound: CCCS(=O)(=O)Nc1ccc(F)c(C(=O)c2c[nH]c3ncc(-c4ccc(Cl)cc4)cc23)c1F [vemurafenib]
Procedure, shortened: as §1

[7] = compound: CCCS(=O)(=O)Nc1ccc(F)c(C(=O)c2c[nH]c3ncc(Cl)cc23)c1F
Procedure, shortened: as §1

[8] = compound: CCCc1cc(C)[nH]c(=O)c1CNC(=O)c1cc(-c2ccnc(N3CCN(C)CC3)c2)cc2c1cnn2C(C)C
Procedure, shortened: as §1

[9] = compound: CCN(CC)Cc1ccc2cc(COC(=O)Nc3ccc(C(=O)NO)cc3)ccc2c1 [givinostat]
Procedure, shortened: as §1

[10] = compound: CCN(CCCOc1ccc2c(Nc3cc(CC(=O)Nc4cccc(F)c4)[nH]n3)ncnc2c1)CCOP(=O)(O)O [barasertib]
Procedure, shortened: as §1

Measured: log2 fold change

EOGT (UniProt Q5NDL2)
Chain of UniProt Q5NDL2 (Q5NDL2 whole entry, looked up): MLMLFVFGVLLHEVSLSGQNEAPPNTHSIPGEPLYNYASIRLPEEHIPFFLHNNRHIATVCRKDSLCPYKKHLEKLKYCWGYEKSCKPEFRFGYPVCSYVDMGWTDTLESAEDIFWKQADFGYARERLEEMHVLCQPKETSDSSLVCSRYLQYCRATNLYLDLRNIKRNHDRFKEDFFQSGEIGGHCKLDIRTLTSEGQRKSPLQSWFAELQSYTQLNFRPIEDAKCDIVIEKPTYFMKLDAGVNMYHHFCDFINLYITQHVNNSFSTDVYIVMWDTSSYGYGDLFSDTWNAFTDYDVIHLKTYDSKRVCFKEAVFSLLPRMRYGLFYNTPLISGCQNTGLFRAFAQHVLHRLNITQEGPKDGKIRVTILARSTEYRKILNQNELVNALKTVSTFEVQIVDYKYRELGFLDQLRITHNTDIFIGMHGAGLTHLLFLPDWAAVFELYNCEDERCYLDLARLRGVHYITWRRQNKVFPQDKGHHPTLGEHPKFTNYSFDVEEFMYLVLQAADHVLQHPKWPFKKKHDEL
inactive: [1] -0.043 | [2] -0.073 | [3] -0.088 | [4] -0.052 | [5] 0.033 | [6] -0.05 | [7] -0.098 | [8] -0.043 | [9] 0.02 | [10] -0.026

EIF3J (UniProt O75822)
inactive: [1] 0.01 | [2] -0.026 | [3] -0.005 | [4] 0.039 | [5] -0.068 | [6] 0.05 | [7] -0.022 | [8] 0.004 | [9] 0.011 | [10] 0.046

ERLIN2 (UniProt O94905)
Chain of UniProt O94905 (O94905 whole entry, looked up): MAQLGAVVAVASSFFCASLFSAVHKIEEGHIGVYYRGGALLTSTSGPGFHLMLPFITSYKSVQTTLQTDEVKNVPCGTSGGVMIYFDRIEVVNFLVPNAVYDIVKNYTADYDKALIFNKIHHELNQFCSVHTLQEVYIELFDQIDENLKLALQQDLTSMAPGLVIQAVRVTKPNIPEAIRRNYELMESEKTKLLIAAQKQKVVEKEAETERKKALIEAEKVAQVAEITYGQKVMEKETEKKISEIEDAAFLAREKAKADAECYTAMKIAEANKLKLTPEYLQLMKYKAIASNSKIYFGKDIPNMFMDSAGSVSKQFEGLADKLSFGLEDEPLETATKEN
inactive: [1] -0.045 | [2] -0.024 | [3] 0.009 | [4] -0.037 | [5] 0.104 | [6] -0.062 | [7] 0.008 | [8] 0.12 | [9] 0.038 | [10] -0.003

DTYMK (UniProt P23919)
inactive: [1] -0.001 | [2] 0.05 | [3] 0 | [4] 0.015 | [5] -0.009 | [6] -0.017 | [7] -0.069 | [8] -0.1 | [9] -0.007 | [10] -0.011

DHRS1 (UniProt Q96LJ7)
inactive: [1] 0.357 | [2] -0.143 | [3] -0.166 | [4] -0.202 | [5] 0.096 | [6] 0.29 | [7] -0.079 | [8] 0.088 | [9] 0.068 | [10] -0.05

DAG1 (UniProt Q14118)
inactive: [1] -0.053 | [2] -0.019 | [3] -0.013 | [4] 0.001 | [5] -0.005 | [6] 0.005 | [7] -0.06 | [8] -0.028 | [9] 0.019 | [10] 0.011

FAM117A (UniProt Q9C073)
Chain of UniProt Q9C073 (Q9C073 whole entry, looked up): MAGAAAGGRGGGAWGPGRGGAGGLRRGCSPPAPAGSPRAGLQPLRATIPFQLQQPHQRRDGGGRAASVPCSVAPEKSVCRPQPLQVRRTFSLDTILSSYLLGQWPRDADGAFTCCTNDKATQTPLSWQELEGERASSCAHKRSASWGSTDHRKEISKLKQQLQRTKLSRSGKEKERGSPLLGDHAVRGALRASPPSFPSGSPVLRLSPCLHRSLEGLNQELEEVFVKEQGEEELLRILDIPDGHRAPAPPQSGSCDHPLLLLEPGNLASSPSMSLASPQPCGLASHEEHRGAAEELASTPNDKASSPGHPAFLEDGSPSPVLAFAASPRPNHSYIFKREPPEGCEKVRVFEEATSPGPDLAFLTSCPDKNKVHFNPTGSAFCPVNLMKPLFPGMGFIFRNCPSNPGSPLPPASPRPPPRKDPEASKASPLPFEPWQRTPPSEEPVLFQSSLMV
inactive: [1] 0.036 | [2] 0.013 | [3] -0.007 | [4] -0.034 | [5] 0.004 | [6] -0.023 | [7] -0.004 | [8] -0.001 | [9] 0.109 | [10] 0.053

CWC27 (UniProt Q6UX04)
inactive: [1] -0.001 | [2] -0.035 | [3] 0.002 | [4] 0.021 | [5] -0.029 | [6] 0.128 | [7] 0.112 | [8] 0.009 | [9] 0.082 | [10] 0.073

EGLN1 (UniProt Q9GZT9)
inactive: [1] -0.14 | [2] 0.009 | [3] -0.013 | [4] 0.048 | [5] -0.096 | [6] -0.007 | [7] 0.006 | [8] 0.017 | [9] -0.191 | [10] 0.066

EMD (UniProt P50402)
inactive: [1] -0.056 | [2] 0.011 | [3] -0.076 | [4] -0.04 | [5] 0.059 | [6] -0.015 | [7] 0.021 | [8] -0.092 | [9] 0.002 | [10] 0.002

EXOC6 (UniProt Q8TAG9)
inactive: [1] -0.054 | [2] -0.028 | [3] 0.104 | [4] 0.032 | [5] 0.133 | [6] 0.104 | [7] 0.022 | [8] 0.009 | [9] 0.075 | [10] -0.018

DCAF10 (UniProt Q5QP82)
Chain of UniProt Q5QP82 (Q5QP82 whole entry, looked up): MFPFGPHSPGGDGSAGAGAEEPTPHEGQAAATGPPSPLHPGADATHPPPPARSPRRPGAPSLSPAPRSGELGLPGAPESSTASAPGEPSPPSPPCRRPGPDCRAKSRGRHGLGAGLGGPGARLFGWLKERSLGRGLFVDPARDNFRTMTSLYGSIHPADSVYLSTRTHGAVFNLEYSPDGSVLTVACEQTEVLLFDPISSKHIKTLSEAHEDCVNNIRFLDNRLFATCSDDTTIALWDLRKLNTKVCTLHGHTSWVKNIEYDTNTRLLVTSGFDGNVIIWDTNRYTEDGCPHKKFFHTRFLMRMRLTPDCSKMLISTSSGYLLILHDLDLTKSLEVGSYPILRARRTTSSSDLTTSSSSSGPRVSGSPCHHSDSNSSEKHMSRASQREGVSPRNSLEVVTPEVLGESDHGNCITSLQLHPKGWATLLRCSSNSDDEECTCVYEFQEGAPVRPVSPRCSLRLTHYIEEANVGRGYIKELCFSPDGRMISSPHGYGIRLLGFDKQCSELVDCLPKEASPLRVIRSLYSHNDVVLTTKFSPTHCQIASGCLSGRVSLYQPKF
inactive: [1] -0.024 | [2] 0.121 | [3] -0.015 | [4] -0.009 | [5] 0.012 | [6] -0.044 | [7] 0.002 | [8] -0.121 | [9] -0.094 | [10] -0.006

DBN1 isoform 3 (UniProt Q16643)
inactive: [1] -0.079 | [2] 0.045 | [3] 0.016 | [4] -0.002 | [5] 0.104 | [6] 0.075 | [7] 0.032 | [8] -0.062 | [9] -0.026 | [10] -0.038

EIF4E isoform 2 (UniProt P06730)
inactive: [1] 0.044 | [2] -0.035 | [3] 0.008 | [4] 0.02 | [5] -0.078 | [6] 0.078 | [7] 0.109 | [8] -0.086 | [9] 0.012 | [10] -0.07

EXOC2 (UniProt Q96KP1)
inactive: [1] -0.03 | [2] -0.017 | [3] 0.051 | [4] 0.027 | [5] 0.058 | [6] 0.041 | [7] 0.062 | [8] 0.037 | [9] 0.177 | [10] 0.056

DHX40 (UniProt Q8IX18)
inactive: [1] 0.105 | [2] -0.047 | [3] 0.02 | [4] -0.027 | [5] 0.12 | [6] 0 | [7] 0.043 | [8] 0.025 | [9] 0.087 | [10] -0.002

ERLIN1 (UniProt O75477)
Chain of UniProt O75477 (O75477 whole entry, looked up): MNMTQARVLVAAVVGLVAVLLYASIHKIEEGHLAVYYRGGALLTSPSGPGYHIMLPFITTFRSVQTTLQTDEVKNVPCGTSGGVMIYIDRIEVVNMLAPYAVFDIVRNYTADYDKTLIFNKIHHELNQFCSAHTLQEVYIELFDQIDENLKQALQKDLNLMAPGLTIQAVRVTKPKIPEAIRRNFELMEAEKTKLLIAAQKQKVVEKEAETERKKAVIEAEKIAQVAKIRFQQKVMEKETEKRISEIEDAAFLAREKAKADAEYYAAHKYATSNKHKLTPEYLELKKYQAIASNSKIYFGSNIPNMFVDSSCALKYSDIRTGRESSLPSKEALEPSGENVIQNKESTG
inactive: [1] 0.011 | [2] -0.018 | [3] 0.028 | [4] -0.01 | [5] 0.031 | [6] -0.02 | [7] 0.014 | [8] 0.065 | [9] 0.014 | [10] 0.028

FADS3 (UniProt Q9Y5Q0)
inactive: [1] 0.031 | [2] -0.002 | [3] -0.012 | [4] 0.031 | [5] -0.096 | [6] 0.01 | [7] 0.026 | [8] -0.069 | [9] -0.108 | [10] 0.042

EFL1 (UniProt Q7Z2Z2)
inactive: [1] -0.025 | [2] 0.004 | [3] 0.016 | [4] 0.012 | [5] -0.11 | [6] 0.04 | [7] 0.036 | [8] 0.008 | [9] 0.004 | [10] 0.05

EHD2 (UniProt Q9NZN4)
inactive: [1] -0.037 | [2] -0.026 | [3] -0.007 | [4] 0.059 | [5] 0.003 | [6] 0.029 | [7] 0.007 | [8] -0.024 | [9] 0.024 | [10] 0.03

DDX4 (UniProt Q9NQI0)
Chain of UniProt Q9NQI0 (Q9NQI0 whole entry, looked up): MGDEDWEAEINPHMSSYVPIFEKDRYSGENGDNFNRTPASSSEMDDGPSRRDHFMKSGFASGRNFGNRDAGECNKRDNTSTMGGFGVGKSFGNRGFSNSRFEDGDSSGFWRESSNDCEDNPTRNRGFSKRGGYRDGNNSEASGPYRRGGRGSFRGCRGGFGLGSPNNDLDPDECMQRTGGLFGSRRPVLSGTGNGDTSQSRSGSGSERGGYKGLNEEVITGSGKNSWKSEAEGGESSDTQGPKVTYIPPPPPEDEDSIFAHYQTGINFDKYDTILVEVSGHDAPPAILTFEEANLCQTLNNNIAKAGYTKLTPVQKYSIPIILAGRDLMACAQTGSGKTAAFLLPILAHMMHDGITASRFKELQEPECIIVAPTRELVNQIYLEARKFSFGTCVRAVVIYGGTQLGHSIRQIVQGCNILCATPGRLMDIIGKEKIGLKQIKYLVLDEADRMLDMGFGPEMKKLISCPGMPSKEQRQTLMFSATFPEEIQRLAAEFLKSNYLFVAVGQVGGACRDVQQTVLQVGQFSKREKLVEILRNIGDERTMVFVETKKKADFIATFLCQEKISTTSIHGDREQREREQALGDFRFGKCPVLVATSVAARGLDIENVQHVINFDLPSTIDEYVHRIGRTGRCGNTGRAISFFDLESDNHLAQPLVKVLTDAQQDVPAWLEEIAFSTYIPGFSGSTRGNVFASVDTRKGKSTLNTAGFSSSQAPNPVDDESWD
inactive: [1] -0.451 | [2] 0.035 | [3] -0.328 | [4] -0.336 | [5] 0.263 | [6] -0.569 | [7] -0.447 | [8] 0.327 | [9] 0.271 | [10] -0.094

DNAJB1 (UniProt P25685)
inactive: [1] 0.015 | [2] -0.045 | [3] -0.003 | [4] 0.086 | [5] -0.03 | [6] 0.009 | [7] 0.028 | [8] -0.051 | [9] 0.024 | [10] 0.024

CYBA (UniProt P13498)
inactive: [1] -0.017 | [2] 0.025 | [3] 0.041 | [4] -0.02 | [5] -0.033 | [6] 0 | [7] 0.008 | [8] -0.028 | [9] 0.007 | [10] -0.033

DFFB (UniProt O76075)
inactive: [1] -0.023 | [2] -0.013 | [3] 0.013 | [4] 0.019 | [5] -0.04 | [6] 0.055 | [7] 0 | [8] -0.109 | [9] -0.059 | [10] 0.034

FAM160B1 (UniProt Q5W0V3)
inactive: [1] 0.033 | [2] 0.128 | [3] -0.019 | [4] 0.051 | [5] -0.023 | [6] 0.149 | [7] 0.034 | [8] 0.014 | [9] 0.016 | [10] 0.109

FAM83D (UniProt Q9H4H8)
inactive: [1] 0.008 | [2] -0.029 | [3] 0.028 | [4] 0.018 | [5] 0.102 | [6] 0.041 | [7] 0.097 | [8] 0.016 | [9] 0.103 | [10] 0.128

DDX46 (UniProt Q7L014)
Chain of UniProt Q7L014 (Q7L014 whole entry, looked up): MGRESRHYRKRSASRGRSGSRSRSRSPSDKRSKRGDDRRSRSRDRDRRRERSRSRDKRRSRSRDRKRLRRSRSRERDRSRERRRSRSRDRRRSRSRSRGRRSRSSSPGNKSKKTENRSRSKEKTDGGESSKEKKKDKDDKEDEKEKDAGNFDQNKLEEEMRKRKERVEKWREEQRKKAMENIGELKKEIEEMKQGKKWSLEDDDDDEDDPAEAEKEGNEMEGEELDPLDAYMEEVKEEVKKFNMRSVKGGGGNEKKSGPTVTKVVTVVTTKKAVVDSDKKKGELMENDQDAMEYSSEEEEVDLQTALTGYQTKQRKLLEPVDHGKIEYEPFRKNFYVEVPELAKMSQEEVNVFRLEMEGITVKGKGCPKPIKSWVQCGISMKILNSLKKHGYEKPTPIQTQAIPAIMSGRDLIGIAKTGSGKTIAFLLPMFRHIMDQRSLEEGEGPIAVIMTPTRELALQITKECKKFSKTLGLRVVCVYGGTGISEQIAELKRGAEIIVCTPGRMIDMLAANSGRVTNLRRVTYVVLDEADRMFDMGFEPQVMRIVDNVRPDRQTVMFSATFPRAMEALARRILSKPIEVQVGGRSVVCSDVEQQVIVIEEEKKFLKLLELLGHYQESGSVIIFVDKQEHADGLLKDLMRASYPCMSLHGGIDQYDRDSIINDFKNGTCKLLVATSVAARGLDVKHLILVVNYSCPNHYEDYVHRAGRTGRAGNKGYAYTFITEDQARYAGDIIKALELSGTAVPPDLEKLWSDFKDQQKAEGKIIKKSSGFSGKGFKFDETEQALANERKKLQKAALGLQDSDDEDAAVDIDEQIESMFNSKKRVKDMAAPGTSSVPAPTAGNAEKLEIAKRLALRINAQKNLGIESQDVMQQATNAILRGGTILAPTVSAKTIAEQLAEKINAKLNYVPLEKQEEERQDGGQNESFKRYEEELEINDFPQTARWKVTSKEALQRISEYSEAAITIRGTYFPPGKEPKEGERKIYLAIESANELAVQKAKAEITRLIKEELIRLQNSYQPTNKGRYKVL
inactive: [1] 0.123 | [2] -0.117 | [3] 0 | [4] 0.069 | [5] -0.069 | [6] 0.099 | [7] 0.136 | [8] 0.001 | [9] 0.171 | [10] 0.13

EXOC7 (UniProt Q9UPT5)
inactive: [1] -0.116 | [2] -0.057 | [3] -0.014 | [4] -0.05 | [5] 0.065 | [6] 0.032 | [7] 0.07 | [8] 0.079 | [9] 0.09 | [10] 0.036

EDC3 (UniProt Q96F86)
Chain of UniProt Q96F86 (Q96F86 whole entry, looked up): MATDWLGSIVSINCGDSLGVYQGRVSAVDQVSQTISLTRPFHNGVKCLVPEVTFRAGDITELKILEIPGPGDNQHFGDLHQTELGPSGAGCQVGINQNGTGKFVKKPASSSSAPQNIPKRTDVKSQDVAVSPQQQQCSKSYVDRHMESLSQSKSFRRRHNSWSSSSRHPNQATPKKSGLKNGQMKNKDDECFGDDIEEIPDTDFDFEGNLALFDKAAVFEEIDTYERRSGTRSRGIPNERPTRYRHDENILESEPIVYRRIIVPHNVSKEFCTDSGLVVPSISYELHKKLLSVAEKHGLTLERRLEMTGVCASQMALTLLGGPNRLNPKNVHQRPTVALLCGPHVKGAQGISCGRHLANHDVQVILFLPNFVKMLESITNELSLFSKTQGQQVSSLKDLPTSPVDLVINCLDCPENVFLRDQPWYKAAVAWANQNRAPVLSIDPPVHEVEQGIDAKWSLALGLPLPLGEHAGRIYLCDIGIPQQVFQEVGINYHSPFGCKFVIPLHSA
inactive: [1] -0.046 | [2] 0.085 | [3] 0.021 | [4] 0.037 | [5] 0.088 | [6] 0.046 | [7] 0.008 | [8] 0.1 | [9] 0.049 | [10] 0.055

DHCR7 (UniProt Q9UBM7)
Chain of UniProt Q9UBM7 (Q9UBM7 whole entry, looked up): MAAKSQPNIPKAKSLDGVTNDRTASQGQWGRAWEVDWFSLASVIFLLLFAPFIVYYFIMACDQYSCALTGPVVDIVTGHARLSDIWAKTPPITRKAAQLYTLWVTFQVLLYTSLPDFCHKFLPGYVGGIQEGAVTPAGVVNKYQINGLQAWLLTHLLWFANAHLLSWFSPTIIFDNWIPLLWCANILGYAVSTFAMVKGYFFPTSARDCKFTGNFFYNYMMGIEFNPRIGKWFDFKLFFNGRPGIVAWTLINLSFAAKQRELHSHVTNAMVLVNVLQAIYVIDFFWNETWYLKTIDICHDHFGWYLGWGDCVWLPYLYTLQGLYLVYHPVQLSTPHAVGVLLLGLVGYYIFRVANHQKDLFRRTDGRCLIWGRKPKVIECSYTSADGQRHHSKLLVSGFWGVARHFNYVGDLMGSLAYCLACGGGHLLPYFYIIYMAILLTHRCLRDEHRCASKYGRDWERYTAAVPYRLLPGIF
inactive: [1] -0.037 | [2] -0.028 | [3] -0.055 | [4] 0.023 | [5] 0.104 | [6] 0.011 | [7] 0.039 | [8] 0.139 | [10] 0.204
active: [9] 0.808
